Source: PubChem BioAssay (NCI)
The panel holds about 79,000 compounds, 15% with a hit somewhere; the sample as a whole holds those more often. Calls of active or inactive are those of the source. Rule as the data show it: active = growth inhibition above about 70%; inactive = the rest.

Assays:
[1] = NCI Yeast Anticancer Drug Screen. Data for the rad52 strain (AID 147);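 also: 0% = growth of vehicle-treated control cultures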; conditions: S. cerevisiae rad52 mutant growth inhibition, active compounds read high
How it was run: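 Inhibition of yeast growth, referenced to vehicle controls, was the measured output for a strain with defective DNA damage repair.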

[2] = NCI Yeast Anticancer Drug Screen. Data for the wt1 strain (AID 149);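 also: 0% = growth of vehicle-treated wt1 cultures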; conditions: S. cerevisiae wt1 strain (SPY 50644) growth inhibition, active compounds read high
How it was run: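 Measured: growth of wt1 yeast under compound versus vehicle treatment, reported as inhibition.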

[3] = NCI Yeast Anticancer Drug Screen. Data for the rad50EPP+ strain (AID 151);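 also: 0% = growth of vehicle-treated control cultures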; conditions: S. cerevisiae rad50 mutant strain, active compounds read high
How it was run: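 Genetically defined yeast (rad50EPP+, DNA damage repair alteration) is grown with compound, and inhibition of growth is expressed relative to vehicle-treated controls.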

[4] = NCI Yeast Anticancer Drug Screen. Data for the mgt1 strain (AID 153); conditions: S. cerevisiae mgt1 mutant growth inhibition, active compounds read high
How it was run: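 In the mgt1 strain, test compounds were added and growth inhibition was determined relative to vehicle-treated controls.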

[5] = NCI Yeast Anticancer Drug Screen. Data for the rad50 strain (AID 155);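 also: 0% = growth of vehicle-only cultures of the same strain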; conditions: S. cerevisiae rad50 strain growth inhibition, active compounds read high
How it was run: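 Growth of the mutant yeast was measured after compound exposure and referenced to vehicle-treated cultures.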

[6] = NCI Yeast Anticancer Drug Screen. Data for the mec2-1 strain (AID 157); conditions: S. cerevisiae mec2-1 strain, active compounds read high
How it was run: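 Each compound was tested on mec2-1 yeast, a strain altered in DNA damage repair or cell cycle control. Growth inhibition is reported relative to vehicle.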

[7] = NCI Yeast Anticancer Drug Screen. Data for the rad14 strain (AID 159);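 also: 0% = growth of vehicle-treated control cultures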; conditions: S. cerevisiae rad14 strain growth inhibition, active compounds read high
How it was run: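 Here, inhibition of yeast growth was measured after compound exposure, using a strain with a genetic defect in DNA damage repair and vehicle-treated cultures as the reference.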

[8] = NCI Yeast Anticancer Drug Screen. Data for the sgs1 mgt1 strain (AID 161);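 also: 0% = growth of cultures given vehicle only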; conditions: S. cerevisiae sgs1 mgt1 strain, active compounds read high
How it was run: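 Mutant yeast exposed to compound; growth scored against vehicle-only wells.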

[9] = NCI Yeast Anticancer Drug Screen. Data for the CLN2oe strain (AID 163);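 also: 0% = growth of vehicle-only control cultures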; conditions: S. cerevisiae CLN2oe strain, active compounds read high
How it was run: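 First, the altered yeast strain was treated with each compound; second, its growth was measured; finally, inhibition was derived by comparison with vehicle controls.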

[10] = NCI Yeast Anticancer Drug Screen. Data for the cln2 rad14 strain (AID 165);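 also: 0% = growth equal to vehicle treated cultures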; conditions: S. cerevisiae cln2 rad14 strain, active compounds read high
How it was run: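 Test compounds were added to cln2 rad14 yeast cultures; inhibition of growth was then determined by comparison with vehicle treatment.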

[11] = NCI Yeast Anticancer Drug Screen. Data for the bub3 strain (AID 167); conditions: S. cerevisiae bub3 mutant strain, active compounds read high
How it was run: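 Whole-cell yeast assay. The mutant strain was incubated with compounds, and growth inhibition was determined by comparison with vehicle-treated cells.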

[12] = NCI Yeast Anticancer Drug Screen. Data for the wt2 strain (AID 169);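 also: 0% = growth of vehicle-treated yeast cultures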; conditions: S. cerevisiae wt2 strain growth inhibition, active compounds read high
How it was run: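 The panel's yeast strains carry defined changes in DNA repair or cell cycle genes. Each strain is grown with compound, and growth loss is scored relative to vehicle.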

[13] = NCI Yeast Anticancer Drug Screen. Data for the mlh1 strain (AID 171);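 also: 0% = growth of vehicle-treated control cultures of the same strain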; conditions: S. cerevisiae mlh1 strain growth inhibition, active compounds read high
How it was run: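 Inhibition values reflect reduced yeast growth in the presence of compound, referenced to vehicle controls, using a strain chosen for its alteration in DNA repair or cell cycle control.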

[14] = NCI Yeast Anticancer Drug Screen. Data for the sgs1 strain (AID 173);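 also: 0% = growth of vehicle-only control cultures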; conditions: S. cerevisiae sgs1 mutant, active compounds read high
How it was run: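 Vehicle-treated cultures served as reference for growth inhibition of a yeast strain altered in DNA damage repair or cell cycle control after compound exposure.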

[15] = NCI Yeast Anticancer Drug Screen. Data for the mlh1 rad18 strain (AID 175); conditions: S. cerevisiae mlh1 rad18 strain growth inhibition, active compounds read high
How it was run: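 Inhibition values reflect reduced growth of mutant yeast versus vehicle-treated controls following compound exposure; the mutations affect DNA damage repair.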

[16] = NCI Yeast Anticancer Drug Screen. Data for the rad18 strain (AID 177); conditions: S. cerevisiae rad18 mutant growth inhibition, active compounds read high
How it was run: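 Steps: expose repair-mutant yeast to compound; measure growth; express as inhibition relative to vehicle control.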

[17] = at 5.0 µM (retest, dose inferred, filed as 0.5)
[18] = at 50.0 µM (retest, dose inferred, filed as 5.0)

Measured: growth inhibition

CCC(=O)Oc1ccc(/C=N/NC(N)=S)nc1
active: [6]; [18] 95% | [6]; at 50.0 µM 87.4% | [6]; at 100.0 µM 91%
inactive: [1]; at 1.2 µM -6% | [1]; at 3.7 µM -11% | [1]; at 11.0 µM 4% | [1]; at 33.0 µM 13% | [1]; at 100.0 µM 18% | [2]; at 1.2 µM 0% | [2]; at 3.7 µM 7% | [2]; at 11.0 µM 7% | [2]; at 33.0 µM 13% | [2]; at 100.0 µM 19% | [3]; at 1.2 µM 0% | [3]; at 3.7 µM -5% | [3]; at 11.0 µM -9% | [3]; at 33.0 µM -11% | [3]; at 100.0 µM -12% | [4]; at 1.2 µM -1% | [4]; at 3.7 µM -3% | [4]; at 11.0 µM -2% | [4]; at 33.0 µM -5% | [4]; at 100.0 µM -4% | [5]; at 1.2 µM -7% | [5]; at 3.7 µM -11% | [5]; [17] -6% | [5]; at 11.0 µM -12% | [5]; at 33.0 µM 3% | [5]; [18] 6% | [5]; at 50.0 µM 22.4% | [5]; at 100.0 µM 21% | [6]; at 1.2 µM -2% | [6]; at 3.7 µM 0% | [6]; [17] 0% | [6]; at 11.0 µM 0% | [6]; at 33.0 µM 37% | [7]; at 1.2 µM 1% | [7]; at 3.7 µM 1% | [7]; at 11.0 µM 3% | [7]; at 33.0 µM 10% | [7]; at 100.0 µM 12% | [8]; [17] 0% | [8]; [18] 32% | [8]; at 50.0 µM 39% | [9]; at 1.2 µM -5% | [9]; at 3.7 µM -8% | [9]; at 11.0 µM -11% | [9]; at 33.0 µM -11% | [9]; at 100.0 µM -9% | [10]; [17] -5% | [10]; [18] -14% | [10]; at 50.0 µM 4% | [11]; at 1.2 µM -7% | [11]; at 3.7 µM -4% | [11]; [17] -8% | [11]; at 11.0 µM -15% | [11]; at 33.0 µM -18% | [11]; [18] -13% | [11]; at 50.0 µM 17.1% | [11]; at 100.0 µM -15% | [12]; at 1.2 µM 2% | [12]; at 3.7 µM 7% | [12]; at 11.0 µM 16% | [12]; at 33.0 µM 35% | [12]; at 100.0 µM 34% | [13]; at 1.2 µM -8% | [13]; at 3.7 µM -3% | [13]; at 11.0 µM -6% | [13]; at 33.0 µM -8% | [13]; at 100.0 µM 3% | [14]; at 1.2 µM -16% | [14]; at 3.7 µM -11% | [14]; at 11.0 µM -2% | [14]; at 33.0 µM 9% | [14]; at 100.0 µM 11% | [15]; [17] -2% | [15]; [18] 19% | [15]; at 50.0 µM 26.1% | [16]; at 1.2 µM -4% | [16]; at 3.7 µM 1% | [16]; at 11.0 µM -3% | [16]; at 33.0 µM -8% | [16]; at 100.0 µM -5%
